Article PMC4336329 (PLoS ONE, 2015)
In all, about 310,000 compounds went through this assay and about 14,000 (4.5%) showed an effect of 50% or more. Effects have a minus sign here. The sample holds strong results, similar compounds and a random draw of the others, so the mix is not that of the screen.

What follows are molecules tested against human ether-à-go-go-related gene (hERG) potassium channel (human, UniProt Q12809) (assay: primary screen, population patch clamp on CHO cells stably expressing hERG; higher = less effect of the substance).
human ether-à-go-go-related gene (hERG) potassium channel, sequence (Q12809 whole entry, looked up): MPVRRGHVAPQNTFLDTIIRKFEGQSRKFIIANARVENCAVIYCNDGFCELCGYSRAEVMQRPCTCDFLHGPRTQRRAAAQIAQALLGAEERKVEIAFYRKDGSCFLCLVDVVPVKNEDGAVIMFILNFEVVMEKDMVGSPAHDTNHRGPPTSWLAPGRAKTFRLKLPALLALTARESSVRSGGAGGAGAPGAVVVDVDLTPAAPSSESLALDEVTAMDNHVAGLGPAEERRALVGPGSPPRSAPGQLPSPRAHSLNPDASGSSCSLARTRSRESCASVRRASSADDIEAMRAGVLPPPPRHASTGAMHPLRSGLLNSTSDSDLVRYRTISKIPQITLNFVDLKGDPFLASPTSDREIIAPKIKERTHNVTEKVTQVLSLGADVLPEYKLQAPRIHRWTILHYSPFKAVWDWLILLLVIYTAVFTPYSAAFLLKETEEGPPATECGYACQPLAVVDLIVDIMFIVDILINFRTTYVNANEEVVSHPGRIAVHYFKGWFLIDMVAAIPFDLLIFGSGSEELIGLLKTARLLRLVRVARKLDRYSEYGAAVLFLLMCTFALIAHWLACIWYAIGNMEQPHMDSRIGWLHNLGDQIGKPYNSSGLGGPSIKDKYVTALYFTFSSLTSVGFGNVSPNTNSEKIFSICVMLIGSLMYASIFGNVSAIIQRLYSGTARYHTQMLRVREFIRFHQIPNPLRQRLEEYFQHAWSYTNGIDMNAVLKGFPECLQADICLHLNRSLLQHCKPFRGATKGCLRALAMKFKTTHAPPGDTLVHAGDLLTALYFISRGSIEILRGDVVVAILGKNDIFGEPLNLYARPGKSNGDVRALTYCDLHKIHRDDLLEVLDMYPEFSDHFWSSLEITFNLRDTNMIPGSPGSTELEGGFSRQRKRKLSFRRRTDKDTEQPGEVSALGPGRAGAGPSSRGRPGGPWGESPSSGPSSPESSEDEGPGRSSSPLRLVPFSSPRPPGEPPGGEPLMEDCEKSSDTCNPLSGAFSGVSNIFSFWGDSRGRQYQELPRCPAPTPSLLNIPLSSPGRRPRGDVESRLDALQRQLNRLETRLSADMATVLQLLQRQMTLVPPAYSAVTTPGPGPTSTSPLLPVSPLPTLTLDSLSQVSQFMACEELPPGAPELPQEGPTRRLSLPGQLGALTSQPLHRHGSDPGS
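Also: peak tail current of the secondary pulse compared with the same well before compound.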

Row | SMILES | hERG current change (%, negative = inhibition) at 10uM
1 | CC(C)c1nc2sc3c(c2c(=O)n1N)CC(C)(C)OC3 | 8.71%
2 | COc1ccc(C2(C)ON(c3ccccc3C(F)(F)F)C2=O)cc1 (stereo not drawn) | 5.36%
3 | C#Cc1ccc([C@@H]2C=C(C(=O)N3CCN(Cc4ccc5c(c4)OCO5)CC3)O[C@H](OCCCCO)C2)cc1 | -64.1%
4 | COC(=O)CCn1nnc(-c2ccc(C)cc2)n1 | 12.3%
5 | CN(C)CC/C=C1\c2cc(F)ccc2CSc2ccccc21.O=C(O)/C=C\C(=O)O | -35.4%
6 | COC(=O)c1cc2c(=O)n3ccccc3nc2n(Cc2cccnc2)c1=N | -64%
7 | CN(Cc1ccccc1)c1nc2c(c(=O)n(C)c(=O)n2C)n1CCSc1ncccn1 | -13.7%
8 | CC(=O)c1c(C)[nH]c(C(=O)CSc2nnc(-c3cccs3)n2Cc2ccccc2)c1C | -25.6%
9 | CCN1CC2=C(OC(N)=C(C#N)C2c2ccccc2)/C(=C\c2ccccc2)C1 (stereo not drawn) | -6.02%
10 | CC(C)NC(=O)CSc1nc(N)c(NC(=O)c2ccco2)c(=O)[nH]1 | 14.7%
11 | COc1cccc(-c2noc(Cn3nc(C)c([N+](=O)[O-])c3C)n2)c1 | -6.89%
12 | O=C(Nc1ccccc1F)Nc1ccc([N+](=O)[O-])cc1Cl | 18.4%
13 | CCOC(=O)c1c(N)sc(C(O)(C(F)(F)F)C(F)(F)F)c1-c1ccc(Cl)cc1 | -4.79%
14 | Cc1ccc(NC2CC(=O)N(c3ccc(C)cc3)C2=O)cc1 (stereo not drawn) | -0.727%
15 | COc1ccc(CCNC(=O)c2cc3c(=O)n4ccccc4nc3n(CCN3CCOCC3)c2=N)cc1 | -77.8%
16 | COC(=O)CSc1nc2cc(C)cc(C)c2cc1C#N | 14.5%
17 | COc1ccc(CCNC(=O)c2c(N)n(CCN3CCOCC3)c3nc4ccccc4nc23)cc1OC | -8.6%
18 | S=C1NC(c2ccccc2)=CC(c2ccccc2)N1 (stereo not drawn) | 6.64%
19 | c1ccc(CNc2c3ccccc3nc3ccccc23)cc1 | -77.1%
20 | Cc1ccc(S(=O)(=O)N(C)CC(=O)OCC(=O)c2c(N)n(C)c(=O)n(C)c2=O)cc1 | -47.1%
21 | Cc1cccc(OCCc2nnc(N)s2)c1C | 15.2%

Row | SMILES | hERG current change (%, negative = inhibition) at 10uM
22 | COc1ccc(CCNC(=O)c2cc(S(=O)(=O)N(C)C)ccc2N2CCCC2)cc1 | 4.26%
23 | O=C(CCCN1C(=O)c2ccccc2C1=O)NCCCN1CCOCC1 | 20.3%
24 | CCC(C)/C(C)=N/NC(=O)CSc1nc2ccccc2[nH]1 (stereo not drawn) | 2.26%
25 | O=C(CSc1nnc(-c2cccnc2)n1Cc1ccco1)c1ccc2ccccc2c1 | -45.6%
26 | CN(C)C(/C=C/Nc1cccc([N+](=O)[O-])c1)=C(C#N)C#N | -11.1%
27 | O=C(O)C(=O)O.OC(COCc1ccc(Cl)cc1)CN1CC=C(c2ccccc2)CC1 (stereo not drawn) | -77.2%
28 | CCN(CC)CCN(C(=O)c1ccc2c(c1)CCCC2)c1nc2c(C)cccc2s1.Cl | -30.2%
29 | CN1C[C@H](CNC(=O)OCc2ccccc2)C[C@@H]2c3cccc4c3c(cn4C)C[C@H]21 | -61.9%
30 | CC(CN1C(C)CCCC1C)OC(=O)c1cccc(F)c1.Cl (stereo not drawn) | -13%
31 | O=C(Nc1ccc(-c2nnc3n2CCCCC3)cc1)c1cc2ccccc2o1 | -71.8%
32 | CCN(CC(=O)NCc1cccs1)S(=O)(=O)c1ccc(C(C)C)cc1 | -53.3%
33 | CCNc1nc(CN2CCOCC2)nc2sc3c(c12)CCC3 | -7.54%
34 | CCc1nn2c(=O)cc(COC(=O)c3cc(Cl)c(OC)c(OC)c3)nc2s1 | -69.5%
35 | Cc1nc(CCNC(=O)c2cc(COc3ccc(F)cc3Cl)on2)sc1C | -22.4%
36 | CC(NC(=O)NC1CCCCC1)C(c1cccs1)N1CCN(Cc2ccccc2)CC1 (stereo not drawn) | -56.7%
37 | CCCNCc1cc(OC)c(OCc2ccccc2)cc1Br.Cl | -28.2%
38 | Cc1cc(=O)[nH]c(SCC(=O)N2CCCC(C)C2)n1 (stereo not drawn) | 11.3%
39 | S=C1NC2(CCCCC2)Cc2ccccc21 | 12.4%
40 | CCCC12CN3CC(C)(CN(C1)C3c1cccs1)C2=O (stereo not drawn) | -7.68%
41 | O=C(COC(=O)C1CC(=O)N(c2nc(-c3ccccc3)cs2)C1)c1ccccc1 (stereo not drawn) | 26.9%
42 | CCOC(=O)C1CCCN(C2CCN(Cc3nc(Cc4ccccc4)no3)CC2)C1 (stereo not drawn) | -60.3%

Row | SMILES | hERG current change (%, negative = inhibition) at 10uM
43 | O=C(Nc1nnc(SCc2ccc(F)cc2)s1)C1Cc2ccccc2CN1C(=O)c1ccco1 (stereo not drawn) | -6.55%
44 | COc1ccc(CCN(C)CC(=O)Nc2c(C)cc(C)cc2C)cc1OC.Cl | 4.26%
45 | CCCCC1=CC2=CC(=O)C(C)(OC(=O)CC)C(=O)C2=CN1CCOC (stereo not drawn) | -5.6%
46 | Cc1ccc(S(=O)(=O)N2CCC(C)CC2)c([N+](=O)[O-])c1 | -12.9%
47 | CCCCN(C)CCNC(=O)c1cc(-c2cccnc2)nc2ccc(S(=O)(=O)N3CCC(C)CC3)cc12 | -35.5%
48 | COc1ccccc1NC(=O)CN1CCN(CC(=O)Nc2cc(NC(C)=O)ccc2OC)CC1 | -50.3%
49 | Cc1ccc(-c2csc(NC(=O)c3ccno3)n2)cc1 | 2.72%
50 | Cc1ccc2nc(NC(=O)CSc3nc(=O)n(CCN(C)C)c4c3CCCC4)sc2c1 | -50.2%
51 | O=C(Nc1ncccn1)c1ccc([N+](=O)[O-])cc1[N+](=O)[O-] | -7.61%
52 | CCOC(=O)c1sc(C)c(C(=O)NC2CCCCC2)c1N | -4.79%
53 | COc1cccc(/C=N/NC(=O)CC2C(=O)NN=C2C)c1OC (stereo not drawn) | 2.5%
54 | c1csc(C2Nc3cccc4cccc(c34)N2)c1 | -17.2%
55 | Cc1cccc2cc(CN(CCN3CCCC3)C(=O)NC3CCCCC3)c(=O)[nH]c12 | -57%
56 | O=C(Cn1ncc2c([nH]c3ccccc32)c1=O)NCC1CCN(Cc2ccccc2F)CC1 | -44.2%
57 | COc1ccc(OC)c(NS(=O)(=O)c2ccc(NC(=O)c3ccc(NS(C)(=O)=O)cc3)cc2)c1 | 14.2%
58 | COc1ccc(C(CNC(=O)COc2ccc(F)cc2Cl)N2CCCCC2)cc1 (stereo not drawn) | -8.7%
59 | Cc1ccc(OC(C)C(=O)N2CC(=O)Nc3ccccc32)c(C)c1 (stereo not drawn) | 2.56%
60 | CCOc1ccc(OCC)c(NC(=O)C2CCCN(S(=O)(=O)c3c(C)n[nH]c3C)C2)c1 (stereo not drawn) | 8.8%
61 | Cc1ccc(NC(=O)Cn2nnc(C(=O)NCc3ccco3)c2N)c(C)c1 | 3.23%
62 | COc1ccc(N(Cc2ccccc2)N=O)cc1 | -23.3%
63 | CCCCCCC1CC(CC(=O)Nc2ccc([N+](=O)[O-])cc2)C(=O)O1 (stereo not drawn) | -12.4%

Row | SMILES | hERG current change (%, negative = inhibition) at 10uM
64 | CCOC(=O)N1CCc2c(sc(NC(=O)CCS(=O)(=O)c3ccccc3)c2C(N)=O)C1 | -10.8%
65 | Cc1sc(NC(=O)c2ccco2)c(CN2CCN(c3ccccc3)CC2)c1C | 7.18%
66 | Cc1cc(C(=O)CC#N)c(C)n1-c1ccc(OC(F)F)cc1 | -21.5%
67 | c1ccc(-n2ncc3c(NCCCN4CCOCC4)ncnc32)cc1 | -11%
68 | CC(C)C(=O)NC(Nc1cccc2cccnc12)C(Cl)(Cl)Cl (stereo not drawn) | -17.8%
69 | COCc1ccc(C(=O)N(C)CC2CCCN(CCc3ccccc3F)C2)o1 (stereo not drawn) | -41%
70 | COc1ccccc1CNC(=O)Cn1cccc1C(=O)c1ccccc1 | 8.74%
71 | CCOc1ccc(-c2cnc3n2CCCCC3)cc1 | -63.3%
72 | CCN1CCN(Cc2nc3c(c(=O)[nH]c(=O)n3C)n2Cc2ccccc2Cl)CC1 | 14.8%
73 | COc1ccc(S(=O)(=O)N2CCN(c3ccccc3OC)CC2)cc1OC | -2.71%
74 | COc1ccc(OC)c(CN2CCN(Cc3cccc4ccccc34)CC2)c1.O=C(O)C(=O)O | -65.2%
75 | COc1ccc2c(c1)CCCN2C(N)=O | 17.4%
76 | COc1cc(C(=O)Nc2nc(-c3ccc(F)cc3)cs2)ccc1OCC(=O)N1CCOCC1 | -53.3%
77 | O=C(CSc1nnc(-c2ccccc2)c(-c2ccccc2)n1)NC1CCS(=O)(=O)C1 (stereo not drawn) | 17.3%
78 | CC(C)CCCN1CCN=C1N(C)C | 8.91%
79 | COCCN1Cc2cccc(C(=O)Nc3ccc4c(c3)OCCO4)c2C1=O | -5.24%
80 | CC(=O)c1ccc(NC(=O)c2cc(C)nc3ccccc23)cc1 | 16.5%
81 | O=C(N/N=C/C=C/c1ccccc1)C1CC1(c1ccccc1)c1ccccc1 (stereo not drawn) | -1.54%
82 | CCn1c(CNc2ccc(Cl)cc2)nnc1SCC(=O)OC1CCCCC1 | -37%
83 | CC1CN(C(=O)c2ccccc2OCc2ccc(Cl)cc2Cl)CC(C)O1 (stereo not drawn) | -37.7%
84 | COC(=O)C1=C(c2ccc(S(C)(=O)=O)cc2)C[C@@H]2CC[C@H]1N2C(=O)N1CCCCC1 | -1.44%
